Bioassay records: PubChem, National Center for Advancing Translational Sciences (NCATS)
In the library only some 7.4% were active in any assay of this set; here they are far more common.
SNCA viab count = cell viability loss counter-screen; HEK-293-SNCA-luc viability, GF-AFC fluorescence, 24 h; Potency, µM (titrated, usually from 57.1 µM), for inactives: top-dose activity change, negative = cytotoxicity, usual class: cytotoxic; 150,000 tested, 0.12% active; AID 1671193;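 also: 0% = DMSO-treated cells and -100% = medium-only wells without cells; nearly all actives have a fitted effect of over 30% in size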
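Cytotoxicity counterscreen: after 24 h compound treatment of genome-edited SNCA-luciferase HEK-293 cells, live-cell protease substrate GF-AFC read by fluorescence after 30 min; activity scaled between DMSO (0%) and medium-only (-100%), curves Hill-fitted.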
HEK293 tox = HEK 293 cell cytotoxicity; HEK 293 viability, ATP luminescence (CellTiter-Glo), 48-72 h; 94,000 tested, 6.6% active; Potency, µM (doses to about 115 µM), inactives show top-dose activity change, negative = cytotoxicity, actives largely listed as inhibitors; also: % is scaled to controls: 0 for no effect and ±100 for the full control effect; nearly all actives have a fitted effect of over 60% in size
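HEK 293 seeded at 250 cells/well receive compound via pintool. After 48 or 72 hr at 37 degree Celsius, 5% CO2 and 95% humidity, CellTiter-Glo is dispensed and luminescence read following 10 min at room temperature.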
NPR1 antag = antagonists of human natriuretic peptide receptor Npr1; P16066; 76,000 tested, 1.6% active; HEK293 hNpr1 GloSensor cGMP, ANP-stimulated luminescence; Potency, µM (highest dose often 46.3 µM), for the others: top-dose activity change, negative = inhibition, hits mostly inhibitors; calls by dose curve; also: % is scaled to controls: 0 for no effect and ±100 for the full control effect; nearly all actives have a fitted effect of over 60% in size
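Compound pre-incubated 30 min at room temperature on GloSensor-loaded HEK293 cells stably carrying hNpr1 and the pGS-40F cGMP biosensor. Stimulation uses hNppA at 0.1 nM final; luminescence is taken at baseline and 20 min post-agonist.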
3T3 cytotox = NIH 3T3 cell cytotoxicity. NIH 3T3 viability, CellTiter-Glo ATP luminescence, 48-72 h. Potency, µM (series often up to 96.7 µM), for the others: top-dose activity change, negative = cytotoxicity, actives largely listed as inhibitors. 94,000 tested, 4.3% active. AID 1345082; also: % is scaled to controls: 0 for no effect and ±100 for the full control effect; nearly all actives have a fitted effect of over 55% in size
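NIH 3T3 cells at 400 cells/well received 23 nL of compound by pintool and were incubated 48 or 72 h at 37 °C. Viability was read as ATP-coupled CellTiter-Glo luminescence.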
FLuc inh = Photinus pyralis luciferase inhibition; P08659; purified P. pyralis luciferase, luminescence, biochemical; Potency, µM (highest dose often 115 µM), most hits filed as inhibitors; 76,000 tested, 2.5% active; AID 1347043; also: % is scaled to controls: 0 for no effect and ±100 for the full control effect; nearly all actives have a fitted effect of over 65% in size
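Luminescence read by CCD imager after adding enzyme (10nM final) to wells holding compound, titrated in qHTS. Substrates 10uM each D-luciferin and ATP; buffer 50mM Tris acetate pH 7.5, 10mM Mg acetate, Tween-20, BSA.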
SNCA expr inh = reduces expression of the alpha-synuclein gene | HEK-293 SNCA-luciferase knock-in, luminescence, 24 h | Potency, µM (titrated, usually from 57.2 µM), for the others: top-dose activity change, negative = inhibition, hits mostly inhibitors | 140,000 tested, 0.17% active;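 also: plate controls were DMSO cells for no effect and cell-free wells for full effect; nearly all actives have a fitted effect of over 45% in size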
Npr1 antag conf = hNpr1 antagonism, confirmation assay; 1,400 tested, 76% active; Potency, µM (doses to about 57.6 µM), without a hit: top-dose activity change, negative = inhibition, hits mostly inhibitors; HEK293 hNpr1 cGMP GloSensor luminescence, ANP-stimulated; AID 1347044; shares compounds with NPR1 antag; calls by dose curve; also: nearly all actives have a fitted effect of over 70% in size
NPR2 antag = hNpr2 antagonism, selectivity versus Npr1. shares compounds with NPR1 antag. HEK293 hNpr2 GloSensor cGMP luminescence, CNP-stimulated. AID 1347046. 1,400 tested, 67% active. Potency, µM (top dose mostly 57.6 µM), for inactives: top-dose activity change, negative = inhibition, usual class: inhibitors; calls by dose curve; also: nearly all actives have a fitted effect of over 70% in size
FLuc counter = counter-screen for Npr1 antagonists: firefly luciferase inhibitors | shares compounds with NPR1 antag | purified FLuc enzyme, luminescence, Km substrate | Potency, µM (series often up to 57.6 µM), inactives show at the top dose activity change, negative = inhibition, hits mostly inhibitors | 1,400 tested, 0.7% active; also: 0% is about no effect
GloSensor ctrl = counter-screen for Npr1 antagonists: GloSensor control cell line | shares compounds with NPR1 antag | Potency, µM (doses to about 57.6 µM), for inactives: at the top dose activity change, negative = inhibition, usual class: inhibitors | 1,400 tested, 69% active | AID 1347051 | HEK293 GloSensor cGMP, SNP-stimulated, luminescence; calls by dose curve; also: % is scaled to controls: 0 for no effect and ±100 for the full control effect; nearly all actives have a fitted effect of over 70% in size
* hit, by the source's call; i = inactive; ? = inconclusive; · = no result shown; [ ] = another dose, or the depositor's remark. Unless noted, calls follow the shape of the dose curve; as a rule, active = well fitted curve in the direction sought with a large enough effect; inconclusive = small, poorly fitted or top-dose-only effect, or another doubt; inactive = no such curve, though single readings can be large; an effect the other way counts as inactive or inconclusive. Potency is read from the fitted curve at half-maximal effect.

SMILES	SNCA viab count	HEK293 tox	NPR1 antag	3T3 cytotox	FLuc inh	SNCA expr inh	Npr1 antag conf	NPR2 antag	FLuc counter	GloSensor ctrl
O=C1NC2(CCN(Cc3ccccc3C(F)(F)F)C2)Oc2ccccc21 (stereo not given)	8%	-3%	4%	-3%	i	-16%	·	·	·	·
CCc1noc(CC2CCOC3(CCN(S(=O)(=O)c4ccccc4Cl)CC3)C2)n1 (stereo not given)	-1%	?	?	-23%	i	-13%	22µM*	22µM*	-1%	17µM*
CC1=C(C(=O)OC(C)C)C(c2ccc(C)cc2)CC(=O)N1Cc1cccc(C#N)c1 (stereo not given)	1%	35µM*	?	?	i	-20%	?	?	1%	-2%
CC1(COc2cccnc2)COc2ccc(C(=O)NCc3ccc4c(c3)OCO4)cc2N1 (stereo not given)	5%[87.6 µM]	?	25µM*	?	i	-20%[87.6 µM]	31µM*	31µM*	1%[86.2 µM]	22µM*
Cc1c(CN2CC(Oc3ccccc3C(=O)NCc3ccccc3)C2)cnn1C	-28%	?	-12%	-8%	i	94%	·	·	·	·
CCN(CCc1nc2ccc(C)cc2[nH]1)C(=O)c1ccccc1C1CCNC1 (stereo not given)	-4%	-5%	6%	-2%	i	25%	·	·	·	·
FC(F)(F)C1CN(c2ccnc3ccc(Cl)cc23)CCO1 (stereo not given)	-14%	40µM*	11µM*	?	i	-30%	22µM*	22µM*	0%	22µM*
O=C(Cc1c[nH]c2ncc(-c3ccc(F)c(Cl)c3)cc12)NCc1cccnc1	-18%[87.6 µM]	?	22µM*	?	i	-19%[87.6 µM]	40µM*	31µM*	-3%[86.2 µM]	28µM*
COCCn1c(C)cnc1CCNS(=O)(=O)c1ccccc1	7%	i	7%	-4%	i	-1%	·	·	·	·
CC1=C[C@@H](CNC(=O)c2cccnc2)[C@H](C(C)C)C[C@H]1CC(=O)NCc1ccccn1	4%[87.6 µM]	-22%[172 µM]	-1%[70.6 µM]	0%[174 µM]	?	46%[87.6 µM]	·	·	·	·
O=C(CC1CCCCC1)N1CCC(Cc2nc(-c3ccccc3)no2)CC1	19%	?	10µM*	?	i	-32%	14µM*	15µM*	0%	9.7µM*
Fc1ccc(CN2CCC(Oc3ccccc3-c3nc(-c4cnccn4)no3)C2)cc1F (stereo not given)	?	25µM*	-18%	?	i	0%	?	-29%	-16%	0%
O=C(O)c1ccc(CN2C[C@H](O)C[C@H]2c2nc(-c3ccc4c(c3)OCO4)no2)cc1	-14%[87.6 µM]	-1%[172 µM]	-2%[70.6 µM]	-14%[174 µM]	?	5%[87.6 µM]	·	·	·	·
CC1(COc2cccnc2)COc2ccc(C(=O)NCc3ccc(F)cc3)cc2N1 (stereo not given)	?	56µM*	35µM*	?	i	?	31µM*	31µM*	2%[86.2 µM]	25µM*
CC(C)NC(=O)c1cc(-c2ccc(F)cc2)cn1C	6%	-1%	7%	-5%	i	4%	·	·	·	·
O=C(CC1CCCCC1)N1CCC(n2cc(-c3nc(-c4ccccc4)no3)nn2)CC1	3%	28µM*	11µM*	?	i	13%	24µM*	22µM*	-2%	22µM*
Cc1ccccc1OCC(=O)N1CCc2c(nc3cc(-c4ccccc4Cl)[nH]n3c2=O)C1	2%	?	-14%	?	i	3%	·	·	·	·
Cc1ccc(NC(=O)C2CCN(c3cc(C(F)(F)F)ncn3)CC2)cc1	-13%	?	8.9µM*	?	i	-4%	14µM*	15µM*	0%	12µM*
Cc1ncoc1C(=O)N1CCCCCNC(=O)[C@@H]2CCC[C@@H]21	0%	1%	4%	-2%	i	-20%	·	·	·	·
CCCNC(=O)N1CCCCCC1CN1CCC(C)CC1 (stereo not given)	6%	-26%	·	-20%	·	-6%	·	·	·	·
Cc1cc(C(=O)N2CCCCC2c2noc(COc3ccc(F)cc3)n2)n[nH]1 (stereo not given)	-5%	?	3%	?	i	-18%	·	·	·	·
O=S(=O)(c1ccc(F)c(F)c1)N1CCC(C2CCNC2)CC1 (stereo not given)	-10%	?	-2%	-13%	i	4%	·	·	·	·
O=C(Cc1c[nH]c2ccccc12)N1C[C@@H](CO)[C@H](c2ccccn2)C1	-1%	-21%	-13%	-21%	i	-13%	·	·	·	·
COCCCNC(=O)C1CCCCN1Cc1ccc(-c2ccsc2)cc1 (stereo not given)	3%	?	·	?	·	-1%	·	·	·	·
COc1ccc(-c2noc(CC3CCN(C(=O)c4ccc(OC)c(OC)c4)CC3)n2)cc1	?	?	3.5µM*	?	i	4%	6.9µM*	6.9µM*	0%	5.4µM*
COc1ccc(OCC2(C)COc3ccc(C(=O)Nc4ccccc4)cc3N2)cc1 (stereo not given)	-23%[87.6 µM]	?	25µM*	?	i	-13%[87.6 µM]	35µM*	35µM*	-6%[86.2 µM]	35µM*
Cc1nn2c(c1-c1ccccc1Oc1ccccc1)N(Cc1ccc(C(=O)O)s1)CCC2	?	32µM*	?	32µM*	i	13µM*	?	?	1%	?
O=C(CCC1CCN(c2cc(NC3CC3)ncn2)CC1)N1CCN(c2ccccc2F)CC1	-26%	?	13µM*	?	i	?	24µM*	22µM*	-23%	24µM*
